# What was measured:
# Format in all cases: functional
# [1] = biological target: Solute carrier family 2, facilitated glucose transporter member 1 (Homo sapiens) (UniProt P11166); experiment: ST_JUDE_LEISH: Cytotoxicity at 2uM final concentration against transgenic Leishmania Mexicana promastigotes LmGLUT1 that are glucose transport deficient and complemented with the human glucose transporter GLUT1. Activity is measured by DNA content using SYBR green in vitro
# [2] = biological target: Hexose transporter 1 (Plasmodium falciparum) (UniProt O97467); experiment: ST_JUDE_LEISH: Cytotoxicity at 2uM final concentration against transgenic Leishmania Mexicana promastigotes LmPfHT that are glucose transport deficient and complemented with the Plasmodium falciparum hexose transporter. Activity is measured by DNA content using SYBR green in vitro
# [3] = biological target: Glucose transporter (Leishmania mexicana) (UniProt O61059); experiment: ST_JUDE_LEISH: Cytotoxicity at 2uM final concentration against transgenic Leishmania Mexicana promastigotes LmGT2 that are glucose transport deficient and complemented with the L. Mexicana glucose transporter 2. Activity is measured by DNA content using SYBR green in vitro
# Sequence of Solute carrier family 2, facilitated glucose transporter member 1 (Homo sapiens) (P11166 whole entry): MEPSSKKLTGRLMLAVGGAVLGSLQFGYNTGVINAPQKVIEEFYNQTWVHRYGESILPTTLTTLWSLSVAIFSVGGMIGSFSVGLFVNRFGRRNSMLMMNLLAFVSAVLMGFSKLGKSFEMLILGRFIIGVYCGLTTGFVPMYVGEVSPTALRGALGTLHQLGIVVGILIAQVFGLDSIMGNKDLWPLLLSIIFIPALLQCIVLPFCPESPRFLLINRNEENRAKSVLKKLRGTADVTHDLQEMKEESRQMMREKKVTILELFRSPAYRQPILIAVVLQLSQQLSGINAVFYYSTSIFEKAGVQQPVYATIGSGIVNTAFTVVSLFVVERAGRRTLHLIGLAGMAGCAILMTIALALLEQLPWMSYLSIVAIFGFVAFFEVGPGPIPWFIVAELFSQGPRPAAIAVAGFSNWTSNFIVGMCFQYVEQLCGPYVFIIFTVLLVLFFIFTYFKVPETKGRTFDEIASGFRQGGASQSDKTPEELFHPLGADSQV
Structure (SMILES),inhibition [1] [%],inhibition [2] [%],inhibition [3] [%]
Oc1ccc2nc(N3CCNCC3)nc(NCCCc3ccccc3)c2c1,-0.71,-0.65,0.5
O=C(/C=C/c1ccc(Cl)c(Cl)c1)NCCCCCN1CCCN(C(=O)Nc2ccc(Cl)c(Cl)c2)CC1,-0.96,-0.4,-0.85
Cn1nccc1C(=O)NCCNCc1ccc(-c2cccc(-c3nc4cc(F)ccc4[nH]3)c2)cc1,-0.28,-4.29,-1.92
CCC1=C(CC2NCCc3cc(OC)c(OC)cc32)CC2c3cc(OC)c(OC)cc3CCN2C1 (stereo not given),87.8,92.4,89.6
O=C(N[C@@H](Cc1ccccc1)C(=O)NCCN1CCCC1)c1ccc(O)c(-c2ccc(Cl)c(Cl)c2)c1,7.15,3.32,6.16
Cc1ccc(NC(=O)NC2CCN(CCC(NC(=O)Cc3ccccc3)c3ccc(Cl)c(Cl)c3)CC2)cc1 (stereo not given),-2.11,-2.83,-3.14
Cc1[nH]c(/C=C2\C(=O)Nc3ccc(S(=O)(=O)Cc4c(Cl)cccc4Cl)cc32)c(C)c1C(=O)N1CCC[C@@H]1CN1CCCC1,1,0.58,2.26
N=C(NCCc1ccccc1Cl)c1ccc2ccccc2c1,-1.42,-1.63,-2.06
O=C(Nc1cccc(CN2CCN(C(=O)c3cccc(F)c3)CC2)c1)c1cccs1,0.66,1.04,-0.67
CCCc1cc(Cc2cnc(N)nc2N)cc2c1OC(C)(C)C2,5.74,3.03,2.58
COc1cc2nc(N3CCC(CNC(=O)c4cc5ccccc5s4)CC3)nc(N)c2cc1OC,11.8,11,10.4
COc1ccc(N2CCN(CCCCNC(=O)c3ccc(NC(=O)c4ccc(OC(F)(F)F)cc4)cc3)CC2)c(OC)c1,5.81,5.69,6.29
N#Cc1ccc(-n2cc(C(=O)Nc3ccc4c(c3)CCN(C3CCC3)CC4)c(C(F)(F)F)n2)cc1,7.01,6.79,4.42
O=C(Nc1ccccc1)c1cccc(Nc2nccc(Nc3ccc(Oc4ccccc4)cc3)n2)c1,0.65,1.07,0.87
Cc1cc(C(=O)Nc2ccc3c(c2)CCN3C2CCN(Cc3ccc4nsnc4c3)C2)no1 (stereo not given),3.24,2.32,5.35
N#Cc1cccc(Nc2cc(C(F)(F)F)nc(Nc3ccccc3)n2)c1,15.4,11.3,6.45
Nc1ccc(-c2nc3cc(C4=N[C@H]5CCCC[C@H]5N4)ccc3o2)cc1[N+](=O)[O-],3.44,1.57,-0.09
CC(C)Cc1nc2nc(N)nc(N)c2cc1C(C)C,1.84,4.17,1.5
O=C(Nc1cccc(-c2cccc(F)c2)c1)C1CCN(Cc2ccc(O)cc2)CC1,2.54,2.14,2.19
Cc1cccc2nc(-c3ccc(-c4ccc(CN5CCCC(O)C5)cc4)s3)[nH]c12 (stereo not given),6.59,7.2,3.86
CCOc1ccc2[nH]c(C)cc(=NN=Cc3cccnc3)c2c1,8.63,6.06,7.76
COc1ccc2[nH]ccc(=NN=Cc3ccccc3)c2c1,13.5,9.86,5.06
Cc1ccccc1C(=O)Nc1cccc(-c2nc3ncccn3c2C)c1,3.33,3.11,1.25
CC(=O)N/N=C/[C@H](CCc1ccccc1)NC(=O)[C@H](CC(C)C)NC(=O)c1ccc(OCCN2CCOCC2)cc1,2.92,6.88,3.05

Structure (SMILES),inhibition [1] [%],inhibition [2] [%],inhibition [3] [%]
N#Cc1cccc(NC(=O)Nc2cccc(-c3ccc(-c4nc5cc(C(F)(F)F)ccc5[nH]4)cc3)c2)c1,2.29,2.13,-7.53
c1ccc(-c2ccc(-c3csc(Nc4ccncc4)n3)cc2)cc1,0.44,1.9,1.13
c1cc(C2=NC3CCCCC3N2)ccc1OCCCCCOc1ccc(C2=NC3CCCCC3N2)cc1 (stereo not given),2.83,5.62,1.28
Cc1ccc(-c2ccc3c(c2)C=C(C(=O)NC2CCN(CCNC(=O)c4cccc(C(F)(F)F)c4)CC2)CCC3)cc1,5.7,7.43,7.77
O=C(Nc1ccc(-c2cccc(CN3CCC(O)CC3)c2)cc1)c1cccc(Cl)c1,24.1,17.8,16.8
Cc1ccc(C(=O)Nc2ccc(OC3CCN(CCC(C)C)C3)c(Cl)c2)cc1 (stereo not given),3.79,4.8,3.43
O=C(Nc1cc(=O)[nH]c2nc(-c3ccccc3)nn12)C1CCCCC1,2.3,2.44,3.26
CCC(C)(C)C1CCc2nc(N)nc(N)c2C1 (stereo not given),67,71.9,56.1
CCc1n[nH]c(C(=O)NC2CCN(CC3(c4ccc(OC)cc4)CCCCC3)CC2)c1C,3.43,2.97,1.81
CCOc1ccc(-c2nonc2NC(=O)c2ccccc2OC)cc1OCC,3.08,2.92,0.46
CC(C)n1c(CC2CCN(CC3CCN(C(=O)/C=C/c4ccc(Cl)c(Cl)c4)CC3)CC2)nc2ccccc21,-1.74,-2.38,-2.53
Cc1cc(C)cc(OCC(O)CN(Cc2cc(Cl)cc(Cl)c2)C(=O)Nc2ccc(Cl)cc2)c1 (stereo not given),0.89,-0.94,-0.48
COc1cc(COc2c(C)nc(N)nc2N)cc(OC)c1OC,5.98,4.54,4.97
COc1ccc(CC(=O)NC(CCN2CCC3(CCc4ccccc43)CC2)c2ccc(Cl)c(Cl)c2)cc1 (stereo not given),0.25,-0.66,-0.93
CNC(=O)C1Cc2c([nH]c3ccc(Cl)cc23)C2(CCN(CCc3ccccc3)CC2)N1 (stereo not given),3.32,0.71,-2.87
COc1ccc(-c2nc3c(N)nc(N)nc3nc2-c2ccccc2Cl)cc1.COc1ccc(-c2nc3nc(N)nc(N)c3nc2-c2ccccc2Cl)cc1,9.91,10.5,6.97
Cc1ccc(NS(=O)(=O)c2ccc(C(C)N3CCC(N4CCCCC4)CC3)cc2)cc1C (stereo not given),-2.42,-0.86,0.73
COc1cc2c(c(Cl)c1OC)CCN(C(=O)C(F)(F)F)CC2c1ccccc1 (stereo not given),6.36,5.47,4.64
CC(C)(CNCc1cccc(Oc2cccc(C(F)(F)F)c2)c1)c1nc(-c2ccnc(N)n2)c(-c2ccc(Cl)c(O)c2)[nH]1,6.03,6.79,7.44
COc1ccc(-c2cccc(NC(=O)c3cccc(Cl)c3)c2)cc1CN(C)CCN(C)C,1.29,0.75,-1.29
Cc1cc(N2CCOCC2)nc2ccc(NC(=O)c3cccc([N+](=O)[O-])c3)cc12,5.27,4.5,3.77
CC(Nc1ccnc2cc(Cl)ccc12)c1ccc(S(N)(=O)=O)cc1 (stereo not given),-1.53,1.3,2.92
COc1ccc2nccc(N3CCC(CCNCc4ccc5c(n4)NC(=O)CO5)CC3)c2c1,1.72,5.22,-0.63
CC(C)CNCc1cccc(-c2cccc(CN(CCN(C)C)C(=O)Nc3ccccc3)c2)c1,2.46,4.17,0.55

Structure (SMILES),inhibition [1] [%],inhibition [2] [%],inhibition [3] [%]
FC(F)(F)c1ccc2[nH]c(-c3cccc(-c4ccc(CNCc5cnn(-c6ccccc6)n5)cc4)c3)nc2c1,-0.1,0.61,2.19
O=C1Nc2cccc3c2C1(CCCCN1CCC(c2c(-c4ccccc4)[nH]c4ccccc24)CC1)CCC3 (stereo not given),3.04,2.74,-0.14
CCCC(C)NC(=O)[C@H]1CNCCN1C(=O)CCCc1ccccc1 (stereo not given in full),8.59,7.9,3.67
CCN(CC)CCN(Cc1ccc(-c2ccc(C(F)(F)F)cc2)cc1)C(=O)Cn1c(CCc2cccc(F)c2F)c(C)c(=O)c2ccccc21,1.84,1.5,3.04
COc1ccc(Nc2nccc(N3CCC(NC(=O)C(C)c4ccc(Cl)cc4)C3)n2)cc1 (stereo not given),-0.18,0.96,1.34
CN1CCC(c2c[nH]c3ccc(NC(=O)Nc4ccc(-c5ccncc5)c(Cl)c4Cl)cc23)CC1,-2.47,0.63,4.75
Cc1ccoc1C(=O)Nc1ccc(-c2cccc(-c3nc4cccc(C)c4[nH]3)c2)cc1,2.21,2.54,1.34
COc1cc2c(cc1OC)C(C(=O)Nc1ccc(C(F)(F)F)cc1)C(c1cccs1)N(C)C2=O (stereo not given),2.92,3.56,1.2
Cc1ccc(NC(=O)c2ccc3ncccc3c2)cc1OC1CCN(Cc2ccsc2)CC1,3.79,3.4,2.95
CN1CCN(CCCN(Cc2cccc(-c3ccc(CNC4CCCC4)cc3)c2)C(=O)CCC2CCCC2)CC1,17.4,8.03,3.62
CCCO[C@H](C(=O)OC)[C@@H](CC1Cc2ccccc2C1)C(=O)NCCC1=CCCCC1,1.54,1.34,2.2
N=C(NCCCCC1CCCCC1)c1cccc(C(=N)NCCCCC2CCCCC2)n1,0.33,0.98,0.14
O=C(/C=C/c1ccc(Cl)c(Cl)c1)NCC(CCCN1CCC(c2c[nH]c3ccccc23)CC1)c1ccccc1 (stereo not given),3.06,-1.36,2.05
CCc1cc2c(=O)c(-c3nc(C)cs3)c([C@H](N)Cc3ccc(O)cc3)oc2cc1O,2.9,2.34,7.8
COc1ccc(Cl)cc1NC(=O)CN(C)C(=O)c1cnn(-c2ccccc2)n1,1.85,-0.34,3.11
CCC(C)(C)c1ccc(Oc2ccc(NC(=O)Nc3ccc(Cl)c(Cl)c3)cc2)cc1,1.75,1.24,1.26
CN(CCC(CCN1CCC(c2c[nH]c3ccccc23)CC1)c1ccccc1)C(=O)Nc1ccc(Cl)c(Cl)c1 (stereo not given),2.82,0.21,0.72
O=C(O)c1cc(C(F)(F)F)co1,-2.13,-1.54,-0.54
COc1ccc2ncc(F)c(CCN3CC[C@@H](CNCc4nc5c(cc4C)SCC(=O)N5)C3)c2n1,3.29,3.35,0.49
Cc1cnc(C(=O)Nc2cccc(-c3cccc(-c4nc5cc(F)ccc5[nH]4)c3)c2)cn1,8.32,5.55,5.18
CN(C)CCNC(=O)[C@H](CC1CCCCC1)NC(=O)c1ccc(O)c(-c2ccc(Cl)c(Cl)c2)c1,4,2.85,1.78
CCOc1ccc2c(=NN=Cc3c4ccccc4cc4ccccc34)cc(C)[nH]c2c1,2.42,1.13,3.35

# — ChEMBL document CHEMBL3433997, “St. Jude Leishmania screening dataset” (2016)
